In PubChem BioAssay (NCI) one finds growth data, which are given here for 16 compounds.

“And” between values parts separate entries of the source, which are not always exact repeats. Identical values can stand only once. The panel holds about 83,000 compounds, 20% with a hit somewhere; the sample as a whole holds those more often.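 Values shown are percent growth following 48 h exposure of cells in 96-well plates to a single concentration of compound; below 10 was considered active.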 Values without a mark were called inactive. The source made the active and inactive calls.

What all share (test): NCI-60 one-dose screen, 48 h (100 = growth as untreated, 0 = no growth, -100 = all killed)
One assay relates to EKVX NSCLC. Conditions: 10 µM unless noted.
A further assay relates to UO-31 renal. Conditions: 10 µM unless noted.
A further assay relates to TK-10 renal.
Another assay has as its system ACHN renal. Conditions: 10 µM unless noted.
In the next assay the test system is CAKI-1 renal. Conditions: 10 µM unless noted.
The next assay deals with A498 renal. The following applies: 10 µM unless noted.
Another assay relates to CCRF-CEM leukemia. The following applies: 10 µM unless noted.
A further assay relates to MOLT-4 leukemia. The following applies: 10 µM unless noted.
The test system of a further assay is SR leukemia. Conditions: 10 µM unless noted.
For the next assay, the system named is SN12C renal. Conditions: 10 µM unless noted.

Take `CCN(CC)CCCNCCCNc1cc(OC)cc2cccnc12`: the growth was 80.7% in the assay on EKVX NSCLC; 88.1% with UO-31 renal; 112% with TK-10 renal (10 µM unless noted); 101% with ACHN renal; 97.6% with CAKI-1 renal; 76.4% with A498 renal. In addition, the growth in the assay with CCRF-CEM leukemia is 88.9%; with MOLT-4 leukemia, 75.6%; with SR leukemia, 79.5%.

As for `NC(=O)N/N=C/c1ccc(Br)o1`, the growth in the assay on EKVX NSCLC was 101%; in the assay on UO-31 renal, 86.1%; in the assay with TK-10 renal (10 µM unless noted) it was 101%; in the assay on ACHN renal, 106%; with CAKI-1 renal it was 98.4%; in the assay with A498 renal, 97.5%. For the same compound, the figures for the growth in the assay with CCRF-CEM leukemia, with MOLT-4 leukemia and in the assay on SR leukemia were 108%, 97.9% and 97.6%, respectively.

`CCOC(=O)/C=C(/C)Sc1cc(O)c2ccccc2c1O`: the growth is 44.8% in the assay on EKVX NSCLC; -68.3% (active) with SN12C renal; 105% in the assay on TK-10 renal (10 µM unless noted); 25.2% in the assay on ACHN renal; 46.1% with CAKI-1 renal; 38.4% with CCRF-CEM leukemia. Further, the figures for the growth in the assay with MOLT-4 leukemia and with SR leukemia were 33% and 17.1%, respectively.

`CCC[C@H](N[C@@H](C)C(=O)N1[C@H](C(=O)O)C[C@@H]2CCCC[C@@H]21)C(=O)OCC`: the growth is 111% with EKVX NSCLC; 77.4% in the assay on UO-31 renal; 113% in the assay with TK-10 renal (10 µM unless noted); 90.8% in the assay on ACHN renal; 102% with CAKI-1 renal; 98.9% with A498 renal. The growth was 105% in the assay on CCRF-CEM leukemia and 115% in the assay on MOLT-4 leukemia.

As to `O=C(/C=C/c1ccccc1Cl)c1ccc(O)cc1`, the growth was 84.8% with EKVX NSCLC; 67.3% with SN12C renal; 78.6% in the assay on TK-10 renal (10 µM unless noted); 78.9% in the assay with ACHN renal; 91.9% in the assay with A498 renal; 30.6% with CCRF-CEM leukemia. The growth is 55.1% in the assay on MOLT-4 leukemia and 27.9% in the assay on SR leukemia.

Turning to `Cn1cnc([N+](=O)[O-])c1S(=O)(=O)Oc1ccc(Cl)cc1`, the growth in the assay with EKVX NSCLC was 102%; in the assay on SN12C renal, 94.5%; with TK-10 renal (10 µM unless noted), 96.1%; in the assay with ACHN renal, -70.8% (active); in the assay with CAKI-1 renal, -65.1% (active); in the assay on CCRF-CEM leukemia it was -49.8% (active). Further, the growth in the assay on MOLT-4 leukemia is -0.321% (active); in the assay with SR leukemia it was 25.3%.

As for `C=CCCCCCCCCC(=O)[O][Sn]([CH2]CCC)([CH2]CCC)[CH2]CCC`, the growth is -55.1% (active) with EKVX NSCLC; -82% (active) in the assay on SN12C renal; -92.2% (active) in the assay on TK-10 renal (10 µM unless noted); -99.6% (active) in the assay on ACHN renal; -89.4% (active) in the assay on CAKI-1 renal; -97.3% (active) with A498 renal. For the same compound, the growth with MOLT-4 leukemia is 4.17% (active); with SR leukemia it was 8.68% (active).

Turning to `N#Cc1c(N)[nH]c(S)c1C#N`, the growth was 101% in the assay with EKVX NSCLC; 88.2% with UO-31 renal; 111% in the assay on TK-10 renal (10 µM unless noted); 93.6% with ACHN renal; 98.5% with CAKI-1 renal; 76.2% with A498 renal. Moreover, the growth with CCRF-CEM leukemia was 102%; with MOLT-4 leukemia it was 108%; with SR leukemia, 97.8%.

Regarding `CC[C@H](C)C(=O)O[C@H]1C[C@@H](C)C=C2C=C[C@H](C)[C@H](CC[C@@H]3C[C@@H](O)CC(=O)O3)[C@H]21`, the growth with EKVX NSCLC was 62.4%; in the assay on UO-31 renal, 74.7%; with TK-10 renal (10 µM unless noted) it was 104%; with ACHN renal it was 32.9%; with CAKI-1 renal, 20.7%; with A498 renal, -27.9% (active). The results for the growth in the assay on CCRF-CEM leukemia and in the assay on MOLT-4 leukemia were 72.9% and 90.8%, respectively.

`CCOC(=O)c1c(C)c(C(=O)OCC)n(C)c1C`: the growth was 75% with EKVX NSCLC; 104% in the assay with SN12C renal; 78.4% with TK-10 renal (10 µM unless noted); 95.6% in the assay on ACHN renal; 84.9% in the assay on CCRF-CEM leukemia; 87.1% in the assay on MOLT-4 leukemia. Further, the growth with SR leukemia was 87.8%.

For the compound `CC/C=C\C=C/C(=O)N/C=C/CC1Cc2cccc(O)c2C(=O)O1` (stereo unspecified), the growth in the assay on EKVX NSCLC is 88.8%; with SN12C renal, 101%; with TK-10 renal (10 µM unless noted), 109%; with ACHN renal it was 145%; in the assay with CAKI-1 renal it was 69.5%; in the assay with A498 renal, 47.9%. Moreover, the figures for the growth in the assay on MOLT-4 leukemia and in the assay on SR leukemia were 47.5% and -67.6% (active), respectively.

Take `COc1cc(/C=C/C(=O)c2ccc(F)cc2)ccc1OCCCCCOc1cc2c(cc1OC)C(=O)N1CCCC1C=N2` (stereo unspecified): the growth is -20.9% (active) in the assay with EKVX NSCLC; -2.73% (active) with SN12C renal; -9.06% (active) in the assay with TK-10 renal (10 µM unless noted); -9.07% (active) in the assay on ACHN renal; -1.54% (active) in the assay on CAKI-1 renal; -65.5% (active) in the assay with A498 renal. Further, the growth is -28.9% (active) in the assay with MOLT-4 leukemia and -32.6% (active) with SR leukemia.

`c1ccc2c(c1)[nH]c1c2cc[n+]2cc3c(cc12)CCCC3`: the growth with SN12C renal is 24.5%; in the assay with UO-31 renal it was 82.1%; in the assay on TK-10 renal (10 µM), 69.2%; in the assay on TK-10 renal (100 µM), -97.9% (active) and -92.5% (active); with ACHN renal it was 66.2%; with A498 renal, 97.3%. Also, the growth in the assay with CCRF-CEM leukemia was 1.33% (active); in the assay with MOLT-4 leukemia, 2.41% (active); in the assay with SR leukemia, 10.6%.

For `COc1ccc(C2CC(c3ccc(OC)c(OC)c3)=NN2C(=O)c2cc(OC)c(OC)c(OC)c2)c(OC)c1` (stereo unspecified), the growth is 86.7% with EKVX NSCLC; 42.2% in the assay with UO-31 renal; 87.7% in the assay with TK-10 renal (10 µM unless noted); 65.2% with ACHN renal; 34.6% in the assay on CAKI-1 renal; 92.9% in the assay on CCRF-CEM leukemia. In addition, the figures for the growth in the assay with MOLT-4 leukemia and in the assay with SR leukemia were 106% and 48.7%, respectively.

As to `Oc1[nH]c2ccccc2c1/C=c1/ccc2c(c1)N=C(c1cc(F)cc(F)c1)N=2`, the growth is 70.7% with EKVX NSCLC; 60.2% in the assay on UO-31 renal; 114% with TK-10 renal (10 µM unless noted); 50.9% in the assay on ACHN renal; 52.1% with CAKI-1 renal; 60.5% in the assay with A498 renal. Besides, the growth was -3.33% (active) in the assay with CCRF-CEM leukemia, 21% in the assay on MOLT-4 leukemia and 19.9% in the assay on SR leukemia.

Take `CC1SC(c2c(Cl)cccc2Cl)N(NC(=O)c2[nH]c3ccc(F)cc3c2-c2ccccc2)C1=O` (stereo unspecified): the growth in the assay on EKVX NSCLC is 41.8%; with UO-31 renal, -17.6% (active); with TK-10 renal (10 µM unless noted) it was 21.6%; in the assay on ACHN renal it was 34.4%; with CCRF-CEM leukemia, 56.1%; in the assay on MOLT-4 leukemia, 69.1%. For the same compound, the growth in the assay with SR leukemia is 54.8%.
